“And” between values parts separate entries of the source, which are not always exact repeats. Identical values can stand only once. Records with an inconclusive call do not appear. The source made the active and inactive calls. Unless noted, calls come from the whole dose curve; as a rule, active = well fitted curve in either direction with a large enough effect (not every such curve was filed as active); inconclusive = small, poorly fitted or top-dose-only effect, or another doubt; inactive = flat fitted curve, though single readings scatter.
Columns and labels:
[1] = AP1 Signaling Pathway (AID 357);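 note: ME-180 reporter cells stimulated with EGF at its EC50 level; % is set by controls: 0 for no effect and ±100 for the full control effect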
Summary of the method: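 Read-out was the 460nm/530nm emission ratio (excitation 405nm) after CCF4 loading for 2.5 hours at room temperature. Cells carried an AP-1-driven beta-lactamase reporter, were stimulated with EC50 EGF plus compound for 5 hours, and AC50 values came from titrations.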

[2] = Cell Viability - BJ (AID 421; calls by dose curve;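 note: potency is the fitted concentration of half-maximal effect; cells exposed to compound for 40 hours at 37 °C before readout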); conditions: BJ fibroblast viability, qHTS
Summary of the method: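 Cytotoxicity as drop in intracellular ATP (CellTiter-Glo, 20 min RT) after 40 hr compound exposure of BJ fibroblasts at 37 °C. Titrations scaled between DMSO and 100 uM tamoxifen, Hill-fitted for AC50.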

[3] = Cell Viability - MRC5 (AID 434; calls by dose curve;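 note: potency is the fitted concentration of half-maximal effect; potency reflects cytotoxicity seen as loss of intracellular ATP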); conditions: MRC5 lung fibroblast viability, qHTS
Summary of the method: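 AC50 values come from Hill-equation fits of intracellular ATP loss, measured by CellTiter-Glo luminescence. Normal lung fibroblasts (MRC5) had 40 hr compound treatment at 37 C, normalized between DMSO and 100 uM tamoxifen.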

[4] = Stat Signaling Pathway (AID 446); conditions: ME-180 (cervical carcinoma) SIE beta-lactamase reporter, IL-6 stimulated, 5 h;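 note: ME-180 cervical cancer cells given 40 pM IL-6 alongside compound; SIE-controlled beta-lactamase reporter measured as 460/530 nm FRET emission ratio; % is set by controls: 0 for no effect and ±100 for the full control effect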
Summary of the method: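 FRET read-out (405 nm excitation, 460/530 nm emission) of a beta-lactamase reporter under a STAT-inducible element in ME-180 cervical carcinoma cells. Cells with compound receive 40 pM IL-6 for 5 h. Values are normalised to AC90 stimulation and AC90 JAK-inhibitor controls.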

[5] = target: Glucocorticoid receptor (Homo sapiens) (UniProt P04150); test: GR-GFP Redistribution (AID 450;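 active = compounds whose dose series gives a full or clear partial fitted curve of increased nuclear translocation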; note: potency is the fitted concentration of half-maximal effect); conditions: U2OS GR-GFP nuclear translocation, laser cytometry, 2 h
[6] = target: Mitogen-activated protein kinase 10 (Mus musculus) (UniProt Q61831); test: JNK3 AlphaScreen Assay (AID 530);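 note: kinase came from lysate of stimulated human HepG2 cells; signal reports phosphorylation of biotinylated GST-cJun 1-79 at Ser73 with 10 µM ATP; % is set by controls: 0 for no effect and ±100 for the full control effect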
Summary of the method: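 qHTS titrations with 15 min compound pre-incubation before adding ATP (10 uM final). Read-out: AlphaScreen of Ser73-phosphorylated biotin-GST-cJun using HepG2 lysate JNK3 activated by IL-1β and TNFα.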

[7] = Cell Viability - HUV-EC-C (AID 542; active = well fitted curve in the direction sought with a large enough effect; an effect the other way counts as inactive or inconclusive; note: % is set by controls: 0 for no effect and ±100 for the full control effect; nearly all actives have a fitted effect of over 35% in size)
Summary of the method: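 Cells were seeded at 1000 per well and incubated 5 hr at 37 °C before compound addition. After 40 hr at 37 °C, CellTiter-Glo reagent was added for 20 min and luminescence read. AC50 values came from Hill-equation modelling.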

[8] = Cell Viability - H-4-II-E (AID 543; active = well fitted curve in the direction sought with a large enough effect; an effect the other way counts as inactive or inconclusive; note: % is set by controls: 0 for no effect and ±100 for the full control effect; nearly all actives have a fitted effect of over 35% in size)
Summary of the method: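 Cells seeded at 1500 per well and rested 5 hr; compounds added; 40 hr incubation at 37 °C; CellTiter-Glo added, 20 min at room temperature; luminescence read. Hill-equation fits gave AC50.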

[9] = Cell Viability - SH-SY5Y (AID 544; active = well fitted curve in the direction sought with a large enough effect; an effect the other way counts as inactive or inconclusive;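 note: 0% = DMSO alone and -100% = 100 µM tamoxifen; nearly all actives have a fitted effect of over 55% in size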); conditions: SH-SY5Y neuroblastoma cell viability; viability change, negative = cytotoxic: at 92.2 µM (top of the series)
Summary of the method: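 Cells were plated at 1500 per well and allowed 5 hr at 37 °C. Compounds were added across a concentration range and incubated 40 hr at 37 °C. CellTiter-Glo was added for 20 min at room temperature before luminescence reading.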

[10] = Cell Viability - Renal Proximal Tubule (AID 545; active = well fitted curve in the direction sought with a large enough effect; an effect the other way counts as inactive or inconclusive;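 note: 0% = DMSO only and -100% = 100 µM tamoxifen; nearly all actives have a fitted effect of over 40% in size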); conditions: renal proximal tubule cells viability, primary cells of rat origin; activity change, negative = cytotoxicity: at 91.7 µM (top of the series)
Summary of the method: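 Luminescent ATP signal (CellTiter-Glo) served as the viability read-out after 40 hr compound exposure of freshly isolated rat proximal tubule cells at 37 °C. Concentration-dependent ATP loss was fitted with the Hill equation to give AC50.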

[11] = Cellular Toxicity (caspase-3) HepG2 (AID 654; active = well fitted curve in the direction sought with a large enough effect; an effect the other way counts as inactive or inconclusive;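 note: cells exposed to compound for 16 hours before reading; 0% = DMSO alone and 100% = caspase signal from 100 µM tamoxifen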)
Summary of the method: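 Caspase 3/7 activation in HepG2 is measured as rising luminescence after a 16 hr treatment at 37 °C. Values are scaled between DMSO basal and 100 uM tamoxifen, and AC50 is fitted with the Hill equation.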

[12] = Cell Viability - Jurkat (AID 426;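 active = dose-dependent loss of cell ATP signal giving a full or clear fitted curve, ranked by lower potency value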;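 note: potency is the fitted concentration of half-maximal effect; cells exposed to compound for 40 hours at 37 °C before ATP read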); conditions: qHTS
Summary of the method: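 Cells of the human T-cell leukemia line Jurkat (E6-1) are seeded at 5000 per well, treated with compound across a concentration range for 40 hours at 37 °C, then lysed with CellTiter-Glo; luminescence reports ATP.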

[13] = Cell Viability - Hek293 (AID 427;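 active = compounds whose dose-response curve shows a full or clear partial loss of cell viability, called from curve shape rather than a numeric limit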;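 note: potency is the fitted concentration of half-maximal effect; cells exposed to compound for 40 hours at 37 °C before reading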); conditions: qHTS
Summary of the method: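 Luminescent ATP content (CellTiter-Glo, 20 min at room temperature) was measured after a 40 hr, 37 °C compound exposure of HEK293 cells. AC50 values came from Hill-equation fits of qHTS concentration-response data normalized to DMSO and 100 uM tamoxifen.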

[14] = Cell Viability - HepG2 (AID 433; calls by dose curve;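 note: potency is the fitted concentration of half-maximal effect; potency for ATP loss meaning cytotoxicity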); conditions: qHTS
Summary of the method: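 Read-out is luciferase-based quantitation of cellular ATP as a measure of viable HepG2 cells after 40 h treatment at 37 °C. Signal decrease is scaled between DMSO-only and 100 uM tamoxifen controls, with AC50 fitted by the Hill equation.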

[15] = Cell Viability - SK-N-SH (AID 435; calls by dose curve;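 note: potency is the fitted concentration of half-maximal effect; compound exposure lasted 40 h at 37 °C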); conditions: SK-N-SH neuroblastoma cell viability qHTS
Summary of the method: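 Luminescent ATP signal served as the viability read-out after 40 hours of compound treatment of human neuroblastoma SK-N-SH cells. Concentration-response data, scaled between DMSO and 100 uM tamoxifen, gave AC50 values by standard Hill modeling.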

[16] = Cell Viability - N2a (AID 540; active = well fitted curve in the direction sought with a large enough effect; an effect the other way counts as inactive or inconclusive;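 note: cells exposed to compound for 40 h at 37 °C; plate controls were DMSO alone for no effect and tamoxifen control for full effect; nearly all actives have a fitted effect of over 45% in size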); conditions: N2a mouse neuroblastoma cell viability; activity change, negative = cytotoxicity: at 92.2 µM (top of the series)
Summary of the method: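 Cytotoxicity was scored as loss of cellular ATP in N2a cells, a mouse neuroblastoma line. Compounds are applied in a qHTS concentration series for 40 hr at 37 °C.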

[17] = Cell Viability - NIH 3T3 (AID 541; active = well fitted curve in the direction sought with a large enough effect; an effect the other way counts as inactive or inconclusive;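 note: plate controls were DMSO alone for no effect and tamoxifen positive control for full effect; nearly all actives have a fitted effect of over 25% in size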); conditions: NIH 3T3 cell viability, qHTS; at 92.2 µM (top of the series)
Summary of the method: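 Cells seeded at 1000/well, rested 5 hr at 37 °C, then dosed and incubated 40 hr at 37 °C. CellTiter-Glo added, 20 min room temperature, luminescence read. AC50 by Hill fit.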

[18] = Cell Viability - Mesenchymal (AID 546; active = well fitted curve in the direction sought with a large enough effect; an effect the other way counts as inactive or inconclusive;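 note: cells exposed to compound for 40 hours before reading; 0% = DMSO only and -100% = 100 µM tamoxifen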); conditions: mesenchymal cells viability, qHTS; activity change, negative = cytotoxicity: at 91.7 µM (top of the series)
Summary of the method: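 CellTiter-Glo luminescence (intracellular ATP, 20 min room temperature) after 40 hr compound exposure at 37 °C of 1000 glomerulus-derived human kidney mesenchymal cells/well; AC50 values obtained by fitting qHTS concentration-response data to the Hill equation.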

[19] = target: 3',5'-cyclic-AMP phosphodiesterase 4B (Homo sapiens) (UniProt Q07343); test: qHTS Assay for Inhibitors of PDE-IV (AID 607; active = well fitted activation curve with a large enough effect in the main read-out, with a control signal flat, not every such curve was filed as active; note: % of control where 0% means no effect)
Summary of the method: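 Cell-based read-out of cAMP via a modified cyclic nucleotide-gated channel and membrane potential dye (535/590 nm) in HEK293 cells expressing PDE4 endogenously. Compounds tested up to 22.9 uM final; 100 uM RO 20-1724 reference.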

[20] = target: Lysosomal acid glucosylceramidase (Homo sapiens) (UniProt P04062); test: Glucocerebrosidase-p2 (AID 348; in the data active = potency below about 10 µM; note: potency is the fitted concentration of half-maximal effect); conditions: purified GBA, blue fluorogenic substrate, 40 min
Summary of the method: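 Normal human glucocerebrosidase (0.2 nM) with blue fluorogenic substrate (80 uM final) in citrate/phosphate pH 5.9 with 10mM sodium taurocholate, 0.01% tween-20; 40 min RT, NaOH/glycine stop; fluorescence Ex 365/Em 440; AC50 from a titration from 0.6 nM upwards.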

Sequence of Glucocorticoid receptor (Homo sapiens) (P04150 whole entry, looked up): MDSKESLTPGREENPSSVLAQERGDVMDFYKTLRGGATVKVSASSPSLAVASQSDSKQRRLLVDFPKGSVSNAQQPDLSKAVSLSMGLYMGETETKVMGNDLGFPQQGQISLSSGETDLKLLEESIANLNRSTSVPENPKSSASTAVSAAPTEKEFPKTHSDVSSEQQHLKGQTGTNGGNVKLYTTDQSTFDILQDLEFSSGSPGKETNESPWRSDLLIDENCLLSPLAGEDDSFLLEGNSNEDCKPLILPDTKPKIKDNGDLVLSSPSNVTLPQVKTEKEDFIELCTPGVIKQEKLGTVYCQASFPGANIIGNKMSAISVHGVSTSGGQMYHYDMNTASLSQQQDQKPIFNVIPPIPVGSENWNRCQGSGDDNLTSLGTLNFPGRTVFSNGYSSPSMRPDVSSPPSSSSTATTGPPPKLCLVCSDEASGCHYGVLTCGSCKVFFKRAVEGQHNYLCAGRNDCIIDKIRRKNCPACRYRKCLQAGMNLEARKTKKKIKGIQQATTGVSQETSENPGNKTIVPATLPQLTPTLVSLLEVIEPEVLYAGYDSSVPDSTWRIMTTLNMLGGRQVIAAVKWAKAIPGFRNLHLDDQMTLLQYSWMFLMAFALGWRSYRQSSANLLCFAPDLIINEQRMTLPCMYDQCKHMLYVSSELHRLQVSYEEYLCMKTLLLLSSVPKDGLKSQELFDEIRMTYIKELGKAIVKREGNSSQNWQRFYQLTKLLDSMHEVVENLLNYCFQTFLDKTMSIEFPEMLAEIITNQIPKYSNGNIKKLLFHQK
Sequence of 3',5'-cyclic-AMP phosphodiesterase 4B (Homo sapiens) (Q07343 whole entry, looked up): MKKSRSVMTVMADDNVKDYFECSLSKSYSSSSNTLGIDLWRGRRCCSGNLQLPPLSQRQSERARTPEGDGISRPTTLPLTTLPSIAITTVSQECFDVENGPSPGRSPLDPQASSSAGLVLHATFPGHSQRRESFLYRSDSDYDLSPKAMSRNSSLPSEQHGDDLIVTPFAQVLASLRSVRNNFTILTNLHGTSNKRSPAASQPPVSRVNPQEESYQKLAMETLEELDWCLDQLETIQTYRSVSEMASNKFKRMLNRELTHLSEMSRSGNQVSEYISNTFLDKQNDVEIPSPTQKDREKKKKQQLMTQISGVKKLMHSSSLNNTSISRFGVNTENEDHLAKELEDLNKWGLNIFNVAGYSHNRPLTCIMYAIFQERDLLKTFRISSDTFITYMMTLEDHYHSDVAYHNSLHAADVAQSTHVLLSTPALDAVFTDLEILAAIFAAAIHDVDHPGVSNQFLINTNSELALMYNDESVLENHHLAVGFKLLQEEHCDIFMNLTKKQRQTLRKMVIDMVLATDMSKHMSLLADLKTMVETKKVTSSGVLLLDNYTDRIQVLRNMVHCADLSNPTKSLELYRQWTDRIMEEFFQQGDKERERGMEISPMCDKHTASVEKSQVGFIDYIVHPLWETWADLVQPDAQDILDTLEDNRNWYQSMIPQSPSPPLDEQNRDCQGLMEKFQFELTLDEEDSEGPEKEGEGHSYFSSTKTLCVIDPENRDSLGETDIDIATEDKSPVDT
Sequence of Lysosomal acid glucosylceramidase (Homo sapiens) (P04062 whole entry, looked up): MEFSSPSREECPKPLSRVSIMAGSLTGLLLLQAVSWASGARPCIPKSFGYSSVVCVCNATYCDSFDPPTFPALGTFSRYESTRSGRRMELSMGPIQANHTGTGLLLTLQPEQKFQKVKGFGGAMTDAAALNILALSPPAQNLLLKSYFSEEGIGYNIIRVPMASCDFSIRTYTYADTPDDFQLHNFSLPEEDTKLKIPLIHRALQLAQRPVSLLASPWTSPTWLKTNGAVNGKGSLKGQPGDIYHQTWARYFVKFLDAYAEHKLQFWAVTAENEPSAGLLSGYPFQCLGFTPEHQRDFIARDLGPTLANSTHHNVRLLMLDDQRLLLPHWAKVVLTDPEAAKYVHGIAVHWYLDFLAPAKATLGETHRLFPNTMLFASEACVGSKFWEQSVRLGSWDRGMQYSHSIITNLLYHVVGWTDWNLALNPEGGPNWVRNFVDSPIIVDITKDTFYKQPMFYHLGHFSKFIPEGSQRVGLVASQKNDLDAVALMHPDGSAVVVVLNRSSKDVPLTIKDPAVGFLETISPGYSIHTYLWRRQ

O=C(O)c1cc(O)c2c(c1)C(=O)c1cccc(O)c1C2=O
inactive: outcome [1] | Potency [2] > 92 µM | Potency [3] > 92 µM | activity, negative = inhibition ([4]; at 17.2 µM (top of the series)) 11.9% | Potency [5] > 20.6 µM | outcome [6] | Potency [7] | Potency [8] | Potency [9] | Potency [10] | Potency [11]

CCCNC(=O)NS(=O)(=O)c1ccc(Cl)cc1
inactive: outcome [1] | Potency [2] > 92 µM | Potency [12] > 92 µM | Potency [13] > 92 µM | Potency [14] > 92 µM | Potency [3] > 92 µM | Potency [15] > 92 µM | activity, negative = inhibition ([4]; at 17.2 µM (top of the series)) -8.89% and -0.985% | activity, negative = inhibition ([4]; at 38 µM (top of the series)) -1.14% | Potency [5] > 46 µM and > 20.6 µM | outcome [6] | Potency [16] | activity change, negative = cytotoxicity [17] 4.29% | Potency [7] | Potency [8] | Potency [9] | Potency [10] | Potency [18] | outcome [19] | Potency [11]

O=C1NC(=O)C(c2ccccc2)(c2ccccc2)N1
inactive: outcome [1] | Potency [2] > 92 µM | Potency [12] > 92 µM | Potency [13] > 92 µM | Potency [14] > 92 µM | Potency [3] > 92 µM | Potency [15] > 92 µM | activity, negative = inhibition ([4]; at 17.2 µM (top of the series)) -0.146% | activity, negative = inhibition ([4]; at 38 µM (top of the series)) -3.08% | Potency [5] > 46 µM and > 20.6 µM | outcome [6] | Potency [16] | activity change, negative = cytotoxicity [17] -17.5% | Potency [7] | Potency [8] | Potency [9] | Potency [10] | Potency [18] | outcome [19] | Potency [11]

CC(=O)CCCCn1c(=O)c2c(ncn2C)n(C)c1=O
inactive: outcome [1] | activity, negative = inhibition ([4]; at 17.2 µM (top of the series)) -10.5% | activity, negative = inhibition ([4]; at 38 µM (top of the series)) 9.49% | Potency [5] > 46 µM and > 20.6 µM | outcome [6] | outcome [19]

NC(N)=Nc1nc(CSCC/C(N)=N/S(N)(=O)=O)cs1
inactive: outcome [1] | activity, negative = inhibition ([4]; at 17.2 µM (top of the series)) 12% and 11.5% | activity, negative = inhibition ([4]; at 38 µM (top of the series)) 1.63% | Potency [5] > 46 µM and > 20.6 µM | outcome [6] | outcome [19]

CC(=O)N[C@@H](CS)C(=O)O
inactive: outcome [1] | activity, negative = inhibition ([4]; at 17.2 µM (top of the series)) 3.22% | Potency [5] > 20.6 µM

CCN(CC)CCNC(=O)c1ccc(N)cc1
inactive: outcome [1] | activity, negative = inhibition ([4]; at 17.2 µM (top of the series)) 5.34% and 0.638% | activity, negative = inhibition ([4]; at 38 µM (top of the series)) 3.95% | outcome [6] | outcome [19]

CC(C)NCC(O)COc1cccc2[nH]ccc12 (stereo unspecified)
inactive: outcome [1] | activity, negative = inhibition ([4]; at 17.2 µM (top of the series)) 24.1% | Potency [5] > 20.6 µM

O=C(O)c1cc(-c2ccccc2)nc2ccccc12
inactive: outcome [1] | activity, negative = inhibition ([4]; at 17.2 µM (top of the series)) -0.648% | Potency [5] > 20.6 µM

CC[C@]1(O)C[C@@H]2CN(CCc3c([nH]c4ccccc34)[C@@](C(=O)OC)(c3cc4c(cc3OC)N(C)[C@H]3[C@@](O)(C(=O)OC)[C@H](OC(C)=O)[C@]5(CC)C=CCN6CC[C@]43[C@@H]65)C2)C1
inactive: outcome [1] | activity, negative = inhibition ([4]; at 17.2 µM (top of the series)) -9.58% | Potency [5] > 20.6 µM

c1cc(-c2sc(-c3ccncc3)c(-c3ccncc3)c2-c2ccncc2)ccn1
inactive: Potency [20] > 11.4 µM | outcome [1] | activity, negative = inhibition ([4]; at 7.69 µM (top of the series)) 7.72% | Potency [5] > 46 µM | activity change, negative = inhibition [6] -6.48% [at 11.4 µM] | outcome [19]

— PubChem BioAssay (NCATS)
